These results are taken from PubChem BioAssay (NCATS).

Each structure is given as a SMILES string. Inconclusive results are not listed. Active and inactive are the calls of the source. The call rests on the fitted dose curve; in most records, active means well fitted cell-killing curve with a large enough effect; inconclusive means small, poorly fitted or top-dose-only effect; inactive means flat fitted curve, though single readings scatter.

A short description of this experiment: Cell Viability - Mesenchymal (AID 546).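 Further: cells exposed to compound for 40 hours before reading.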 Particulars: mesenchymal cells viability, qHTS; series mostly up to 91.7 µM. An outline of the steps:
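Normal human renal glomerulus-derived kidney mesenchymal cells, 1000 per well in complete medium, were treated with compounds for 40 hr at 37 °C. Viability was read as intracellular ATP by CellTiter-Glo luminescence; AC50 values came from Hill-equation fits of qHTS concentration-response data.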
Regarding `CCNc1nc(Cl)nc(NC(C)C)n1`, the result was inactive.
With `CCOCN(C(=O)CCl)c1c(C)cccc1CC` the entry was “inactive”.
As for `ClC(Cl)=C(c1ccc(Cl)cc1)c1ccc(Cl)cc1`, the compound was classed as inactive.
As for `ClC1=C(Cl)C2(Cl)C3C4C=CC(C4)C3C1(Cl)C2(Cl)Cl` (centres undefined), the compound was classed as inactive.
With `O=C(O)COc1ccc(Cl)cc1Cl` the entry was “inactive”; with `COC(=O)NC(=S)Nc1ccccc1NC(=S)NC(=O)OC`, “inactive”; with `C/C=C/c1ccc2c(c1)OCO2`, “inactive”.
With `COP(=S)(OC)Oc1ccc([N+](=O)[O-])cc1` the entry was “inactive”; with `O=S1OCC2C(CO1)C1(Cl)C(Cl)=C(Cl)C2(Cl)C1(Cl)Cl` (centres undefined), “inactive”.
With `C=CCc1ccc(OC)cc1`, the result was inactive.
With `ClC1=C(Cl)C2(Cl)C3C(Cl)C=CC3C1(Cl)C2(Cl)Cl` (centres undefined) the entry was “inactive”.
With `CNC(=O)O/N=C/C(C)(C)SC` the entry was “inactive”; with `c1ccc(N=Nc2ccccc2)cc1`, “inactive”.
Take `CCc1cccc(CC)c1N(COC)C(=O)CCl`: the outcome was inactive.
